In PubChem BioAssay AID434970 (Sanford-Burnham Center for Chemical Genomics, 2010):
About 310 (2.8%) of roughly 11,000 compounds were called active. Cut-off read from the data, not from the text of the source: active = activity change below about -85%; inactive = the rest. The entries come from a sample that favours actives as a whole.

test system: intestinal alkaline phosphatase [Mus musculus]; test: activators of mouse IAP, confirmation, biochemical, luminescence, single concentration (AID 434970); details: purified mouse IAP, CDP-Star luminescence, 30 min, at 10 µM; activation factor: measured here: IAP activation factor, stronger effect = higher value; activity change, negative = activation: stronger effect = lower value

Row | SMILES | activation factor | activity change, negative = activation
1 | COc1ccc(CCn2c(C)cc(C(=O)CSc3nnc(N)s3)c2C)cc1 | 0.959 | 4.1% (inactive)
2 | O=C(NCc1cccc2ccccc12)Nc1ccccc1 | 1.74 | -74.1% (inactive)
3 | COc1ccc(NC(=O)Nc2ccc3c(c2)C(=O)N([C@H](C)CO)C[C@H](C)[C@@H](CN(C)S(=O)(=O)c2cccs2)O3)cc1 | 2.1 | -110% (active)
4 | COc1ccc(C2/C=C\CC(NS(=O)(=O)c3ccc(C)cc3)CC(=O)N2Cc2ccccc2F)cc1 (configuration not stated) | 1.18 | -17.7% (inactive)
5 | CCn1ncc(CN2CCC(C(=O)Nc3cccc(-c4cccc(F)c4)c3)CC2)c1C | 2.83 | -183% (active)
6 | COC(=O)c1sccc1NC(=O)C1CC=CCC1C(=O)O (configuration not stated) | 0.998 | 0.15% (inactive)
7 | O=C1c2cccc3c(N4CCCCC4)ccc(c23)C(=O)N1CCO | 1.18 | -17.9% (inactive)
8 | O=C(Nc1cccc(Cl)c1)NC1CC2CCC1C2 (configuration not stated) | 2.64 | -164% (active)
9 | CCOC(=O)C1C(C(=O)OC)=C(C2=CCCCC2)c2ccccc2N1S(=O)(=O)C(F)(F)F (configuration not stated) | 0.97 | 3% (inactive)
10 | S=C(NCc1ccccc1)Nc1cccc(Cl)c1 | 1.4 | -40.5% (inactive)
11 | Cn1c(CNC(=O)Nc2cccc(Cl)c2)nnc1SCc1ccccc1 | 1.52 | -52% (inactive)
12 | CCC(C)NCCOCCOc1ccc(F)cc1 (configuration not stated) | 1.03 | -3.25% (inactive)
13 | COc1cc2oc(=O)cc(-c3ccc(-c4ccc(C)cc4)cc3)c2c(OC)c1OC | 0.934 | 6.55% (inactive)
14 | COc1cc(NC(=O)CCN2CCN(Cc3ccccc3)CC2)cc(OC)c1 | 0.978 | 2.15% (inactive)
15 | COc1cccc(NC(=O)NC2CCN(Cc3nnnn3Cc3ccc4c(c3)OCO4)CC2)c1 | 1.58 | -58.1% (inactive)
16 | CC1(C)CC(=O)C2=C(C1)N=c1s/c(=C/c3ccc(F)c(F)c3)c(=O)n1C2c1ccc(F)cc1 (configuration not stated) | 0.856 | 14.4% (inactive)
17 | COc1cc(NC(=O)C2CCCN(c3ncccn3)C2)cc(OC)c1 (configuration not stated) | 1.11 | -10.6% (inactive)
18 | CC1CCCC(C(=O)O)N1C(=O)CCS (configuration not stated) | 0.988 | 1.25% (inactive)
19 | C[C@H](CO)N1C[C@H](C)[C@@H](CN(C)S(=O)(=O)c2ccccc2)Oc2ccc(NC(=O)Nc3ccccc3)cc2C1=O | 2.62 | -162% (active)
20 | FC(F)(F)c1cccc(NC(=S)NCc2ccccc2)c1 | 1.69 | -69.2% (inactive)
21 | COc1ccc(S(=O)(=O)Nc2ccccc2)cc1OC | 0.947 | 5.35% (inactive)
22 | O=C(c1ccc(S(=O)(=O)N2CCCCC2)cc1)N1CCCc2ccccc21 | 0.98 | 2.05% (inactive)
23 | CC[C@]12c3[nH]c4cc(CCC(=O)N(C)C)ccc4c3CCN1C(=O)[C@@H](CC(=O)NCC13CC4CC(CC(C4)C1)C3)C[C@@H]2C(=O)N1CCN(C(=O)C2CC2)CC1 | 1.15 | -14.6% (inactive)
24 | Cc1ccc(NC(=O)C2CCN(C(=O)NC3CCCCC3)CC2)cc1Cl | 1.21 | -20.9% (inactive)
25 | OC[C@@H]1[C@@H](c2ccccc2)C(c2cccc(Cl)c2)=NN1c1ccccc1 | 2.28 | -128% (active)
26 | CC(C)N(C(=O)[C@H]1C[C@H](CC(=O)NC(C)(C)C)C(=O)N2CCc3c([nH]c4cc(-c5ccco5)ccc34)[C@]12C)C(C)C | 1.09 | -9% (inactive)

Row | SMILES | activation factor | activity change, negative = activation
27 | COC(=O)c1ccc(N2CCN(C)CC2)c(NC(=O)c2cc3ccccc3o2)c1 | 1.03 | -3.1% (inactive)
28 | Cc1cc(N2CCN(C)CC2)nc2ccc(NC(=O)c3ccc4c(c3)OCO4)cc12 | 1.03 | -2.9% (inactive)
29 | CCCCC(=O)Nc1ccc(NC(=O)c2cccnc2)cn1 | 1.06 | -5.55% (inactive)
30 | COc1cc(C(=O)NC2CC3CCCC(C2)N3CC(=O)Nc2ccccc2)cc(OC)c1OC (configuration not stated) | 1.07 | -6.8% (inactive)
31 | Cc1ccc(S(=O)(=O)N2CCN(C(=O)CSc3nc4ccccc4c(=O)[nH]3)CC2)c(C)c1 | 1.1 | -10.3% (inactive)
32 | Cc1sc2nc(SCC(=O)Nc3c(C)n(C)n(-c4ccccc4)c3=O)n(C)c(=O)c2c1C | 0.771 | 22.9% (inactive)
33 | CC1OC23CCCCC2C(C#N)(C(=N)O3)C1(C#N)C#N (configuration not stated) | 0.959 | 4.1% (inactive)
34 | N#Cc1nc(COc2ccc(Cl)cc2)oc1N1CCCCCC1 | 0.964 | 3.6% (inactive)
35 | COC(=O)c1sc2ncn(-n3c(C)ccc3C)c(=O)c2c1C | 1.03 | -3.25% (inactive)
36 | O=C(Nc1ccccc1)NC1CC2CCC(C1)N2Cc1nnnn1Cc1ccc2c(c1)OCO2 (configuration not stated) | 2.23 | -123% (active)
37 | Cc1cc(C)n(CCCN2CCC(C(=O)Nc3cccc(-c4cccc(F)c4)c3)CC2)n1 | 3.01 | -202% (active)
38 | COc1ccc(NC(=O)Nc2ccc3c(c2)N(C)C(=O)CS3)cc1Cl | 1.91 | -90.9% (inactive)
39 | O=C(CSc1nc2cccnc2n1Cc1ccccc1)N1CCCC1 | 1.07 | -7.2% (inactive)
40 | S=C(NCc1cccc(Cl)c1)NC1CCCCC1 | 1.14 | -14.3% (inactive)
41 | Cc1ccc(NC(=O)Cn2cccc2)c(C)c1 | 1.01 | -1.25% (inactive)
42 | Cc1onc(-c2ccccc2Cl)c1C(=O)OCC(=O)N1CCCc2ccccc21 | 1.02 | -2.05% (inactive)
43 | CC(Cc1cccs1)NC(=O)Nc1ccc(Cl)c(Cl)c1 (configuration not stated) | 0.945 | 5.6% (inactive)
44 | O=C(Nc1ccc(Cl)cc1)C1CC(=O)n2c(nc3ccccc32)N1 (configuration not stated) | 2.06 | -106% (active)
45 | COc1ccc(NC(=O)Nc2ccc3c(c2)C(=O)N([C@H](C)CO)C[C@H](C)[C@@H](CN(C)C(=O)Nc2ccccc2)O3)cc1 | 1.59 | -59.5% (inactive)
46 | CCCCCCN(C(=O)CCCN1C(=O)NC(c2ccc(-c3ccccc3)cc2)C(C(=O)OCc2ccccc2)=C1C)C(C)C(=O)NCCCC (configuration not stated) | 1.42 | -41.5% (inactive)
47 | COc1ccc(NS(=O)(=O)c2ccc(OC)c(OC)c2)cc1OC | 0.945 | 5.5% (inactive)
48 | Cc1ccc(C)c(CN2CCC(CNC(=O)Nc3ccc(F)c(Cl)c3)CC2)c1 | 1.98 | -97.9% (active)
49 | CCOc1ccc(-n2cc(C(=O)Nc3cccc(Cl)c3)c3cc(OC)c(OC)cc3c2=O)cc1 | 1.1 | -10.2% (inactive)
50 | Cc1ccccc1NC(=O)NCCCN1CCN(c2ccccc2)CC1 | 1.27 | -27.2% (inactive)
51 | Cc1oc(-c2ccc(Cl)cc2)nc1CN1CCC(C(=O)NCc2cccs2)CC1 | 1.19 | -19.5% (inactive)
52 | CNC(=O)/C(C#N)=C/c1ccc(-c2ccc(OC)cc2[N+](=O)[O-])o1 | 0.891 | 10.9% (inactive)

Row | SMILES | activation factor | activity change, negative = activation
53 | CC[C@]12c3[nH]c4cc(CCC(=O)N(C)C)ccc4c3CCN1C(=O)[C@@H](CC(=O)NCCCN(C)C)C[C@@H]2C(=O)N1CCN(C(=O)C2CC2)CC1 | 1.05 | -4.6% (inactive)
54 | CCN1CCN(C(=O)CN(c2ccccc2C)S(C)(=O)=O)CC1 | 1.04 | -3.5% (inactive)
55 | Cc1ccccc1C(=O)/C=C1\NC(=O)CS1 | 1.05 | -5.35% (inactive)
56 | COc1ccccc1C(=O)Nc1cccc(SC)c1 | 1.12 | -11.6% (inactive)
57 | Cc1noc2ncnc(Sc3c(Cl)cccc3Cl)c12 | 0.906 | 9.4% (inactive)
58 | Cc1ccc(SCc2nc3ccccc3n2CC(=O)Nc2ccc(Cl)cc2)cc1 | 1.85 | -85.5% (active)
59 | C[C@@H]1CN([C@H](C)CO)C(=O)Cc2cc(NC(=O)Nc3ccccc3)ccc2O[C@@H]1CN(C)Cc1ccc2c(c1)OCO2 | 1.66 | -66.3% (inactive)
60 | CCOc1ccc(CCNC(=O)c2cc(-c3ccccc3)c(N3CCOCC3)s2)cc1OCC | 1.74 | -73.9% (inactive)
61 | O=C(CNC1CCCCCC1)Nc1ccccc1N1CCCCC1 | 1.04 | -3.7% (inactive)
62 | CC(=O)c1ccc(NC(=O)Cn2nc(C)cc2C)cc1 | 0.948 | 5.2% (inactive)
63 | S=C(Nc1ccc(Cl)cc1)NC1CC2CCC(C1)N2Cc1ccccc1 (configuration not stated) | 1.64 | -64% (inactive)
64 | CCCn1c(Cc2ccccc2)nnc1SCC(=O)N1CCOCC1 | 0.955 | 4.5% (inactive)
65 | CC(NC(=S)NCc1ccc(F)cc1)C12CC3CC(CC(C3)C1)C2 (configuration not stated) | 4.19 | -319% (active)
66 | COc1ccc(NC(=O)Nc2ccccc2)cc1S(=O)(=O)N1CCCCC1 | 2.87 | -187% (active)
67 | C#CCOCCOCCOCCNc1nc(N2CCN(C(=O)CCCCCCCCCCNC(=O)[C@H]([C@@H](C)CC)n3cc(CCCCN=C(N)N)nn3)CC2)nc(N2CCN(C(=O)CCCCCCCCCCNC(=O)[C@H](CCCCN)n3cc(C[C@@H](C)CC)nn3)CC2)n1 | 8.58 | -758% (active)
68 | O=C(Nc1cccnc1)Nc1cc(Cl)cc(Cl)c1 | 1.69 | -68.7% (inactive)
69 | CC1(C)CC(=O)C2=C(C1)NC(=O)CC2C(=O)NCc1ccc(F)cc1 (configuration not stated) | 1.3 | -29.9% (inactive)
70 | COc1cc(OC)c2c(-c3cccc(-c4ccc(OC(F)(F)F)cc4)c3)cc(=O)oc2c1 | 0.834 | 16.6% (inactive)
71 | S=C(Nc1ccc(Cl)c(Cl)c1)NC1CCN(Cc2ccccc2)CC1 | 1.63 | -62.7% (inactive)
72 | CC(=O)c1cccc(NC(=O)NC(C)C2CCCO2)c1 (configuration not stated) | 1.12 | -12.2% (inactive)
73 | O=C(NOCc1ccccc1)c1ccccc1 | 0.948 | 5.2% (inactive)
74 | S=C(NCC1COc2ccccc2O1)Nc1ccc(Br)cc1 (configuration not stated) | 1.68 | -68.1% (inactive)
75 | COc1ccc(C2CC(c3ccccc3)n3nnnc3N2)cc1 (configuration not stated) | 1.15 | -14.9% (inactive)
76 | O=C(NCc1csc2ccccc12)Nc1cc(Cl)cc(Cl)c1 | 2.45 | -145% (active)
